Assay results as given in PubChem BioAssay (NCATS).
Records with an inconclusive call do not appear. Where a call stands in place of a potency, no number is given. Activity calls are given as the source filed them. Unless noted, calls come from the whole dose curve.

Tests used:
[1] = qHTS for Inhibitors of the Functional Ribonucleoprotein Complex (vRNP) of Lassa (LASV) Arenavirus: Viability assay - alamar blue signal for LASV Primary Screen (AID 1347083; calls by dose curve; tested in HEK293 reporter line; note: nearly all actives have a fitted effect of over 80% in size)
[2] = qHTS for Inhibitors of the Functional Ribonucleoprotein Complex (vRNP) of Lymphocytic Choriomeningitis Arenaviruses (LCMV): Viability assay - alamar blue signal for LCMV Primary Screen (AID 1347085; calls by dose curve; tested in HEK293 reporter line; note: nearly all actives have a fitted effect of over 80% in size)
[3] = biological target: Nucleoprotein (Lymphocytic choriomeningitis virus (strain Armstrong)) (UniProt P09992); assay: qHTS for Inhibitors of the Functional Ribonucleoprotein Complex (vRNP) of Lymphocytic Choriomeningitis Arenaviruses (LCMV): LCMV Primary Screen - GLuc reporter signal (AID 1347086); note: nearly all actives have a fitted effect of over 70% in size
Potency is the fitted concentration of half-maximal effect.

Sequence of Nucleoprotein (Lymphocytic choriomeningitis virus (strain Armstrong)) (P09992 whole entry, looked up): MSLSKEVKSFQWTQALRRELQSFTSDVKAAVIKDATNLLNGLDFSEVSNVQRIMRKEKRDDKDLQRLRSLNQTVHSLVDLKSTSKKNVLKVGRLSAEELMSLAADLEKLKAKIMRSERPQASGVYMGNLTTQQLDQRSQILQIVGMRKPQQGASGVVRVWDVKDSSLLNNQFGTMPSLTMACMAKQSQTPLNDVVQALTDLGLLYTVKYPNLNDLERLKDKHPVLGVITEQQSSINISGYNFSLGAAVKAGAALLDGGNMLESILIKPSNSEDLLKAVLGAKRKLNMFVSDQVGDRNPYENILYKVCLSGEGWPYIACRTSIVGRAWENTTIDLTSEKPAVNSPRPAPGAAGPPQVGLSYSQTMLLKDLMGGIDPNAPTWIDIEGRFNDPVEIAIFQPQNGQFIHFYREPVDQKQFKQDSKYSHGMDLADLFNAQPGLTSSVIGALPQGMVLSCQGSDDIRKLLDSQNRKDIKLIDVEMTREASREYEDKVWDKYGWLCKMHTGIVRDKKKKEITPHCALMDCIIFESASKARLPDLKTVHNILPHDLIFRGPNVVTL

Row | SMILES | Potency [1] | Potency [2] | Potency [3]
1 | CC(C)=CCC/C(C)=C/CO | inactive | inactive | inactive
2 | CC1CCN(CCCC(=O)c2ccc(F)cc2)CC1 | inactive | inactive | inactive
3 | Cc1ccc(-c2ccccc2C#N)cc1 | inactive | inactive | inactive
4 | CC(C)[N+](C)(C)CC(O)COc1cccc2ccccc12 (centres undefined) | inactive | inactive | inactive
5 | CC(=O)OC(C)OC(=O)C(C)c1ccc(-c2ccccc2)c(F)c1 (centres undefined) | inactive | inactive | inactive
6 | Cc1onc(-c2c(Cl)cccc2Cl)c1C(=O)Cl | inactive | inactive | inactive
7 | Cc1c(NC(C)C)c(=O)n(-c2ccccc2)n1C | inactive | inactive | inactive
8 | CC[C@H]1OC(=O)[C@H](C)[C@@H](O[C@H]2C[C@@](C)(OC)[C@@H](O)[C@H](C)O2)[C@H](C)[C@@H](O[C@@H]2O[C@H](C)C[C@H](N(C)C)[C@@H]2O)[C@](C)(O)C[C@@H](C)CN(C)[C@H](C)[C@@H](O)[C@]1(C)O | inactive | inactive | inactive
9 | Cc1ccc(C(C)C)c(O)c1 | inactive | inactive | inactive
10 | Cc1oc(=O)oc1COC(=O)[C@@H]1N2C(=O)[C@@H](NC(=O)[C@H](N)c3ccccc3)[C@H]2SC1(C)C | inactive | inactive | inactive
11 | Cc1c(C)c2c(c(C)c1O)CCC(C)(COc1ccc(CC3SC(=O)NC3=O)cc1)O2 (centres undefined) | inactive | inactive | inactive
12 | Clc1ccc2c(c1)Nc1ccccc1S2 | inactive | inactive | inactive
13 | CCN1CCC[C@H]1CNC(=O)c1c(OC)ccc(Br)c1OC | inactive | inactive | inactive
14 | Nc1ccc(C(=O)O)cc1 | inactive | inactive | inactive
15 | CC(C)C[C@H](NC(=O)CNC(=O)[C@H](Cc1ccc(O)cc1)NC(=O)[C@H](CO)NC(=O)[C@H](Cc1c[nH]c2ccccc12)NC(=O)[C@H](Cc1cnc[nH]1)NC(=O)[C@@H]1CCC(=O)N1)C(=O)N[C@@H](CCCN=C(N)N)C(=O)N1CCC[C@H]1C(=O)NCC(N)=O (stereo in doubt) | inactive | inactive | inactive
16 | Nc1nc(N)c(-c2ccccc2)s1 | inactive | inactive | inactive
17 | O=C(CS(=O)Cc1ccco1)NC/C=C\COc1cc(CN2CCCCC2)ccn1 (centres undefined) | inactive | inactive | inactive

Row | SMILES | Potency [1] | Potency [2] | Potency [3]
18 | CCOC(=O)c1ccc(O)c(O)c1 | inactive | inactive | inactive
19 | CNC[C@H](O)c1cccc(O)c1 | inactive | inactive | inactive
20 | Oc1ccccc1C=NCc1ccccc1 | inactive | inactive | inactive
21 | CCOC(=O)c1ccc(O)cc1 | inactive | inactive | inactive
22 | O=c1[nH]c(=O)n([C@H]2O[C@H](CO)[C@@H](O)[C@@H]2O)cc1/C=C\Br | inactive | inactive | inactive
23 | CCOC(=O)c1cnc2c(cnn2CC)c1NN=C(C)C | inactive | inactive | inactive
24 | O=C(CCBr)N1CCN(C(=O)CCBr)CC1 | inactive | inactive | inactive
25 | C[C@@H]1O[C@@H](O[C@H]2CC[C@@]3(C)[C@H](CC[C@@H]4[C@H]3C[C@@H](O)[C@]3(C)[C@@H](C5=CC(=O)OC5)CC[C@]43O)C2)C[C@H](O)[C@@H]1O[C@H]1C[C@H](O)[C@H](O[C@H]2C[C@H](O)[C@@H](O)[C@@H](C)O2)[C@H](C)O1 (stereo in doubt) | 352 nM (active) | 396 nM (active) | 444 nM (active)
26 | CCN1CCCC1CN (centres undefined) | inactive | inactive | inactive
27 | NS(=O)(=O)c1cc(C(=O)NN2C[C@H]3[C@H]4CCC(C4)[C@H]3C2)ccc1Cl | inactive | inactive | inactive
28 | C[N+](C)(CCOc1ccccc1)Cc1cccs1 | inactive | inactive | inactive
29 | C=C[C@H]1CN2CC[C@H]1C[C@H]2[C@H](O)c1ccnc2ccc(OC)cc12 | inactive | inactive | inactive
30 | Cc1ccnc(NS(=O)(=O)c2ccc(N)cc2)n1 | inactive | inactive | inactive
31 | O=C(O)Cc1cn(-c2ccccc2)nc1-c1ccc(Cl)cc1 | inactive | inactive | inactive
32 | Nc1ncnc2c1ncn2Cc1c(F)cccc1Cl | inactive | inactive | inactive
33 | O=C(O)c1cc(-c2ccccc2)nc2ccccc12 | inactive | inactive | inactive
